The target in assay [1] is Retinoic acid receptor alpha (Homo sapiens) (UniProt P10276). The assay is described as follows: ATG_DR5_RAR_CIS: Attagene CIS-FACTORIAL HepG2 Assay for human Retinoic Acid Receptor Alpha (RARE), DR5 submotif (AID 2282934). As to conditions: HepG2 Attagene cis-factorial RARE DR5 reporter, mRNA; actives raise or lower the signal. In short, it runs like this: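 HepG2 cells transiently transfected with multiplexed reporter units; DR5 cis-element drives reporter through endogenous transcription factors. After 24 h dosing, reporter mRNA quantified by RT-PCR, fluorescent labeling, HpaI digestion and capillary electrophoresis; bidirectional fitting versus DMSO.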

Assay [2] in a line: ATG_M_19_CIS: Attagene CIS-FACTORIAL HepG2 Assay for M19 Transcription Factor (Internal Marker) (AID 2282939). As to conditions: HepG2 Attagene CIS-FACTORIAL M19 internal marker reporter; actives raise or lower the signal. In short, it runs like this: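 Signals come from fluorescence of labelled reporter-specific PCR fragments resolved by capillary electrophoresis, following 24 h treatment of HepG2 cells transfected with cis-promoter reporter units; activity was fitted in both directions relative to DMSO.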

A short description of assay [3]: ATG_GRE_CIS: Attagene CIS-FACTORIAL HepG2 Assay for human Glucocorticoid Response Elements (GRE) (AID 2282947). Particulars: HepG2 GRE cis-reporter, Attagene multiplex mRNA; actives raise or lower the signal. In short, it runs like this:
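Fluorescence intensity of reporter-specific cDNA fragments, separated by capillary electrophoresis, provides the signal. Constructs carry cis-regulating promoters in transiently transfected HepG2 liver cells; 24 h incubation; fitting is bidirectional against DMSO.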

For assay [4], the target named is Hepatocyte nuclear factor 6 (Homo sapiens) (UniProt Q9UBC0). The assay is described as follows: ATG_HNF6_CIS: Attagene CIS-FACTORIAL HepG2 Assay for human Hepatocyte Nuclear Factor 6 (HNF6) (AID 2282952). As to conditions: HepG2 Attagene cis-factorial HNF6 reporter transcription; actives raise or lower the signal. In short, it runs like this: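 Endogenous transcription factor activity in human HepG2 liver cells was captured through cis-regulated reporter constructs. After 24 h treatment, reporter mRNA was measured by RT-PCR with capillary electrophoresis, and activity was fitted in both directions relative to DMSO.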

Assay [5] is described as follows: ATG_MRE_CIS: Attagene CIS-FACTORIAL HepG2 Assay for human Metal Responsive Element (MRE) (AID 2282954). As to conditions: HepG2 MRE cis-reporter transcription, Attagene multiplex; actives raise or lower the signal. In short, it runs like this:
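Measured here is mRNA induction from an MRE cis-element reporter in HepG2 after 24 h, quantified by fluorescence of labelled RT-PCR products on capillary electrophoresis; gain- and loss-of-signal fits use DMSO as baseline.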

Assay [6] in a line: ATG_PBREM_CIS: Attagene CIS-FACTORIAL HepG2 Assay for human Phenobarbital-responsive Enhancer Module (PBREM) (AID 2282955). As to conditions: HepG2 PBREM cis-reporter, Attagene multiplexed transcription; actives raise or lower the signal. In short, it runs like this:
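Endogenous transcription factor activity was read from reporter transcripts in transiently transfected human HepG2 liver cells after 24 h dosing. RT-PCR products were fluorescently labelled, HpaI-cut and sized by capillary electrophoresis; activity fitted bidirectionally against DMSO baseline.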

The nature of assay [7]: ATG_TGFb_CIS: Attagene CIS-FACTORIAL HepG2 Assay for human Transforming Growth Factor (TGF) (AID 2282967). As to conditions: HepG2 Attagene CIS TGFb reporter, mRNA transcription; actives raise or lower the signal. In short, it runs like this:
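Bidirectional fitting relative to DMSO gave the endpoint. Underlying data: reporter mRNA from HepG2 cells carrying transiently transfected cis-regulated reporter constructs, harvested 24 h after dosing and analyzed by RT-PCR and capillary electrophoresis.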

For assay [8], the target named is X-box-binding protein 1 (Homo sapiens) (UniProt P17861). The experiment in a line: ATG_Xbp1_CIS: Attagene CIS-FACTORIAL HepG2 Assay for human X-box Binding Protein 1 (XBP1) (AID 2282972). Particulars: HepG2 XBP1 cis-element reporter, Attagene multiplex; actives raise or lower the signal. In short, it runs like this: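 Read-out: fluorescent reporter mRNA fragments resolved by capillary electrophoresis after RT-PCR. Human HepG2 liver cells carried transfected cis-promoter reporter units and were exposed to chemicals for 24 hours. Gain or loss of signal fitted relative to DMSO baseline.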

Assay [9] has as its target Hepatocyte nuclear factor 4-alpha (Homo sapiens) (UniProt P41235). The assay is described as follows: ATG_HNF4a_TRANS: Attagene TRANS-FACTORIAL HepG2 Assay for human Hepatocyte Nuclear Factor 4 alpha (HNF4a) (AID 2282982; active means hit-call score of the fitted dose curve at least 0.9, where 1 is the maximum). Particulars: HepG2 HNF4a transactivation reporter, mRNA readout. In short, it runs like this:
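Endpoint reflects transcriptional activation of a GAL4-UAS reporter by an HNF4a-GAL4 chimera in transfected HepG2 cells, 24 h post-dosing. Fluorescence from RT-PCR products separated by capillary electrophoresis; DMSO baseline.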

A short description of assay [10]: ATG_M_06_TRANS: Attagene TRANS-FACTORIAL HepG2 Assay for M06 Transcription Factor (Internal Marker) (AID 2282983; active means hit-call score of the fitted dose curve at least 0.9, where 1 is the maximum). As to conditions: HepG2 Attagene TRANS M06 internal marker reporter. In short, it runs like this: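 Human liver HepG2 cells bearing transiently transfected chimeric NR-GAL4 reporter units were treated with chemicals for 24 h. Total RNA was reverse-transcribed, reporter sequences amplified and labelled, then quantified by capillary electrophoresis. Activity was fitted upward relative to DMSO.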

Assay [11] can be described thus: ATG_M_32_TRANS: Attagene TRANS-FACTORIAL HepG2 Assay for M32 Transcription Factor (Internal Marker) (AID 2282984; active means hit-call score of the fitted dose curve at least 0.9, where 1 is the maximum;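 further: transcript level of a background control reporter unit measured by RT-PCR and capillary electrophoresis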). Particulars: HepG2 Attagene TRANS M32 internal marker reporter. In short, it runs like this: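 Internal-marker readout from a multiplexed transcription reporter panel. HepG2 cells were transfected with GAL4-UAS reporter units, treated 24 hours, and reporter transcript levels determined by fluorescence after RT-PCR and capillary separation.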

Assay [12] in a line: ATG_NF_kB_CIS: Attagene CIS-FACTORIAL HepG2 Assay for human Nuclear Factor Kappa B (NF-kB) (AID 2282991). Particulars: HepG2 Attagene cis-factorial NF-kB reporter mRNA; actives raise or lower the signal. In short, it runs like this:
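Readout is reporter transcript level, gain or loss versus DMSO, measured 24 h post-dose via RT-PCR, fluorescent labelling and capillary electrophoresis. Human HepG2 liver cells carried transiently transfected CIS reporter constructs reflecting endogenous factors.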

The target of assay [13] is Retinoic acid receptor RXR-alpha (Homo sapiens) (UniProt P19793). The assay is described as follows: ATG_RXRa_TRANS: Attagene TRANS-FACTORIAL HepG2 Assay for human Retinoid X Receptor alpha (RXRa) (AID 2283012; active means hit-call score of the fitted dose curve at least 0.9, where 1 is the maximum). In short, it runs like this: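 Measures exogenous chimeric NR-GAL4 activity in transfected HepG2 liver cells after 24 h of dosing. Induced reporter mRNA was detected by RT-PCR with capillary electrophoresis, and gain of signal was analysed against DMSO.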

In assay [14] the target is human Retinoid X Receptor beta (RXRb), RXRB (gene 6257) (UniProt P28702). The experiment in a line: ATG_RXRb_TRANS: Attagene TRANS-FACTORIAL HepG2 Assay for human Retinoid X Receptor beta (RXRb) (AID 2283013; active means hit-call score of the fitted dose curve at least 0.9, where 1 is the maximum). In short, it runs like this:
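Chimeric receptor-Gal4 activity was assessed in transiently transfected human HepG2 cells after 24 h exposure. Transcripts from GAL4-UAS reporters were quantified by fluorescent RT-PCR and capillary electrophoresis, with DMSO as negative control and baseline.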

The nature of assay [15]: TOX21_p53_BLA_p2_viability: Viability Assessment in the Tox21 HCT-116 p53 Agonism Beta-lactamase Assay, Phase 2 (AID 2283591; active means hit-call score of the fitted dose curve at least 0.9, where 1 is the maximum;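 further: compound exposure lasted 16 h at 37 °C; actives lower the ATP signal meaning cytotoxicity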). In short, it runs like this:
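HCT116 p53-bla cells, 4000/well, dosed after 5 h plating (217-fold dilution of DMSO stocks) and incubated 16 h at 37C. Viability taken as cellular ATP by CellTiter-Glo luminescence after 30 min RT; signal loss marks cytotoxicity.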

Assay [16] deals with Cellular tumor antigen p53 (Homo sapiens) (UniProt P04637). The assay is described as follows: TOX21_p53_BLA_p2_ratio: Tox21 HCT-116 p53 Agonism Beta-lactamase Assay, Ratio, Phase 2 (AID 2283592; active means hit-call score of the fitted dose curve at least 0.9, where 1 is the maximum). In short, it runs like this:
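Cleaved-to-uncleaved substrate ratio (460 vs 530 nm) measured in HCT116 cells with an inducible beta-lactamase reporter linked to p53 activity. Compounds incubated 16 h at 37C before 2 h room-temperature CCF4-AM loading.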

Assay [17] has the same target. The experiment in a line: TOX21_p53_BLA_p3_ratio: Tox21 HCT-116 p53 Agonism Beta-lactamase Assay, Ratio, Phase 3 (AID 2283596; active means hit-call score of the fitted dose curve at least 0.9, where 1 is the maximum). In short, it runs like this: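 Cells were seeded at 4000/well, rested 5 h at 37C, then dosed with DMSO compound solutions (217-fold dilution) for 16 h. CCF4-AM substrate was loaded for 2 h at room temperature, and the 460/530 nm emission ratio was fitted for gain of signal versus DMSO.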

Assay [18] has the same target. The experiment in a line: TOX21_p53_BLA_p5_ratio: Tox21 HCT-116 p53 Agonism Beta-lactamase Assay, Ratio, Phase 5 (AID 2283599; active means hit-call score of the fitted dose curve at least 0.9, where 1 is the maximum). In short, it runs like this:
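HCT-116 p53-bla cells (4000/well) plated 5 h, dosed with compound (217-fold DMSO dilution) for 16 h at 37 C; CCF4-AM substrate 2 h at room temperature. Activity is the 460/530 nm emission ratio (405 nm excitation), fitted in gain-of-signal direction versus DMSO.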

Assay [19] is described as follows: TOX21_p53_BLA_p5_viability: Viability Assessment in the Tox21 HCT-116 p53 Agonism Beta-lactamase Assay, Phase 5 (AID 2283600; active means hit-call score of the fitted dose curve at least 0.9, where 1 is the maximum). In short, it runs like this:
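Viability is taken from cellular ATP content, measured by luciferase luminescence in the same wells after the beta-lactamase ratio read. Cells are seeded at 4000 per well and exposed to DMSO-dissolved compounds, diluted 217-fold, for 16 h.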

The target in assay [20] is Cellular tumor antigen p53 (Homo sapiens) (UniProt P04637). The assay is described as follows: TOX21_p53_BLA_p4_ratio: Tox21 HCT-116 p53 Agonism Beta-lactamase Assay, Ratio, Phase 4 (AID 2283601; active means hit-call score of the fitted dose curve at least 0.9, where 1 is the maximum). In short, it runs like this: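 HCT-116 p53 beta-lactamase reporter cells (4000/well) preincubated 5 h, then compound (217-fold dilution of DMSO stock) for 16 h at 37C. CCF4-AM substrate added 2 h at room temperature; 460/530 nm emission ratio fitted upward versus DMSO.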

Molecules are shown by their SMILES. Records with an inconclusive call do not appear. Calls of active or inactive are those of the source. How the source made its calls, unless noted: active means hit-call score of the fitted dose curve at least 0.9, where 1 is the maximum; inactive means score below 0.9.

The AC50 is the concentration at which the activity in the assay is half-maximal.

X-box-binding protein 1 (Homo sapiens), sequence (P17861 whole entry, looked up, the tested form may be a part): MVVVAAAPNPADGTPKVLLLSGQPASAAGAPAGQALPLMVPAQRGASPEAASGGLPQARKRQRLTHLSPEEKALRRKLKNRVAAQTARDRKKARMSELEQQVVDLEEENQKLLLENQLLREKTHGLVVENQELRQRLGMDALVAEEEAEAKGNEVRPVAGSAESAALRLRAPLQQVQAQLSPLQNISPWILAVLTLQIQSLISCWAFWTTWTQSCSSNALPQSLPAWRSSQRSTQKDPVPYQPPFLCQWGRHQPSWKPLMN
Hepatocyte nuclear factor 6 (Homo sapiens), sequence (Q9UBC0 whole entry, looked up): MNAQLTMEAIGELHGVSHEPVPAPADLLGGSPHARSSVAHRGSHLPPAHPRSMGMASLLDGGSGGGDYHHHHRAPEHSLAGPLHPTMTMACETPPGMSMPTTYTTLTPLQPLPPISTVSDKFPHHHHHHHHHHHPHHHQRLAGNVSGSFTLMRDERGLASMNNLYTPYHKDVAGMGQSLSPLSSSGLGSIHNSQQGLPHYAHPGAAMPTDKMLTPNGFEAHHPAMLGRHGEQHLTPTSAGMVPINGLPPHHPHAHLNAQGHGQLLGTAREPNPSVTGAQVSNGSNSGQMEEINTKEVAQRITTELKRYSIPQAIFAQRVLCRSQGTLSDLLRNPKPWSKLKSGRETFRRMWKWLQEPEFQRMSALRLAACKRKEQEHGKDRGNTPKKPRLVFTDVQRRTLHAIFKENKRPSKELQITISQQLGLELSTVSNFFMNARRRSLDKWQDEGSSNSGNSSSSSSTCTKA
Retinoic acid receptor RXR-alpha (Homo sapiens), sequence (P19793 whole entry, looked up, the tested form may be a part): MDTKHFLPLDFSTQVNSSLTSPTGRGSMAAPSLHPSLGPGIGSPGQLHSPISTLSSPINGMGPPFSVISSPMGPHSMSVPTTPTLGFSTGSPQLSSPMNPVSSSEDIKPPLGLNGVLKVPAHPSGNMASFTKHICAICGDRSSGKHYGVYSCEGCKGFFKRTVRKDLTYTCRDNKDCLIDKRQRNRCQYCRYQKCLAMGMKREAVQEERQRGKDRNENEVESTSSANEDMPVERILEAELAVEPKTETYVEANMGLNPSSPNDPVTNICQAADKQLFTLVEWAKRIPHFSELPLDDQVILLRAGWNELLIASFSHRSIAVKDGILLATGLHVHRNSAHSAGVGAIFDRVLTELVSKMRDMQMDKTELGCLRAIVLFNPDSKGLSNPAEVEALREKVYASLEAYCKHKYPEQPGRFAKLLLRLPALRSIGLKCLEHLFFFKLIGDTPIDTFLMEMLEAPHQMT
Cellular tumor antigen p53 (Homo sapiens), sequence (P04637 whole entry, looked up): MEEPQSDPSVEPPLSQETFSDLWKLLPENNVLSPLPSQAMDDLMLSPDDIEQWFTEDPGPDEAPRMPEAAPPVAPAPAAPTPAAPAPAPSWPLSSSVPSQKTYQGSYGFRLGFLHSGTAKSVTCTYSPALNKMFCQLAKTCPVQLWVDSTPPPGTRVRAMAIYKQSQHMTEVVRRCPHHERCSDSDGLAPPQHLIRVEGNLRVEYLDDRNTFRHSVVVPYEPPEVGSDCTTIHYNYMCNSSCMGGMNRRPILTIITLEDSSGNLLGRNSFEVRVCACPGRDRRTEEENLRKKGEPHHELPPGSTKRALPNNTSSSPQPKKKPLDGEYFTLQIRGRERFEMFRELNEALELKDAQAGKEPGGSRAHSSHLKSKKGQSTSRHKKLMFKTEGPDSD
Hepatocyte nuclear factor 4-alpha (Homo sapiens), sequence (P41235 whole entry, looked up, the tested form may be a part): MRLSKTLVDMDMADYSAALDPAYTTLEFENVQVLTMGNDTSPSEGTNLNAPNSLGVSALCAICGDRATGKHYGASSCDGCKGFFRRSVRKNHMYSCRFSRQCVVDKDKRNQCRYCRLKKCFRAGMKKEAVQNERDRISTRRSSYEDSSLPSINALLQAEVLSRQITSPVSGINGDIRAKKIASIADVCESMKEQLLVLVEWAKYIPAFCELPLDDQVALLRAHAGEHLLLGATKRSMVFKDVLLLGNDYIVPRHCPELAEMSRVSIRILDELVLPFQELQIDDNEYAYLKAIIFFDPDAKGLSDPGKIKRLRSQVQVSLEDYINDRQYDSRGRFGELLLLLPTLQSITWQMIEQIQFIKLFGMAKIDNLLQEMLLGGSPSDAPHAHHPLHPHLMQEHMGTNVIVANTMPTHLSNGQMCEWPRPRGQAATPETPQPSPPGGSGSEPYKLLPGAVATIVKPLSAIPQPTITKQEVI
Retinoic acid receptor alpha (Homo sapiens), sequence (P10276 whole entry, looked up): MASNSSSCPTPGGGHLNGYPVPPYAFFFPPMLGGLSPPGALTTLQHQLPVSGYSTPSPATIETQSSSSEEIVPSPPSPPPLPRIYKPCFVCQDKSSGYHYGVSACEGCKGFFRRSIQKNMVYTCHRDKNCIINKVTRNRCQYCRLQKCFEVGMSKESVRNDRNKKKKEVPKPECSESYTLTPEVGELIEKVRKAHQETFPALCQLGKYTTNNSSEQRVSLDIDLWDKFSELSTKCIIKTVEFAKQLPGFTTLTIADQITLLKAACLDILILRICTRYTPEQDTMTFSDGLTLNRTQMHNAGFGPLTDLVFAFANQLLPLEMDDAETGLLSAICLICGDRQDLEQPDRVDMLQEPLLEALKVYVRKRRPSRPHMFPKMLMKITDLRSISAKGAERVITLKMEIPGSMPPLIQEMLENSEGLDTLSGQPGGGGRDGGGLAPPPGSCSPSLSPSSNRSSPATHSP
human Retinoid X Receptor beta (RXRb), RXRB (gene 6257), sequence (P28702 whole entry, looked up, the tested form may be a part): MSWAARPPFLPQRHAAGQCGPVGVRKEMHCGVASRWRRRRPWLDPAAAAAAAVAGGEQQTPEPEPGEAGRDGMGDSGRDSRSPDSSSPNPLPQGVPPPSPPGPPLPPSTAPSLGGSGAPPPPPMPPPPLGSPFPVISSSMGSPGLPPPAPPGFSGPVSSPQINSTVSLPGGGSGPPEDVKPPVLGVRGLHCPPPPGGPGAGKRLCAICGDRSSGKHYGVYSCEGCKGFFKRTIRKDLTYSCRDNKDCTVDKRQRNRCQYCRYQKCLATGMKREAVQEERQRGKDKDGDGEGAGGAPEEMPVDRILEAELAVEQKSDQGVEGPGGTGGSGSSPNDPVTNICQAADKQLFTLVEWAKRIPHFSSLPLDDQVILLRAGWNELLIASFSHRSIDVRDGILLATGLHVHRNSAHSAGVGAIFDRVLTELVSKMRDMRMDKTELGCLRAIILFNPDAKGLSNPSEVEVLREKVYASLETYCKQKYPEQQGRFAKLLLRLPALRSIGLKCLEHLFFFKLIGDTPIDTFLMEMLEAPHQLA

With `O=C(OCc1ccccc1)c1ccccc1`, the compound was classed as inactive in [1], in [2], in assay [3], in [4], in [5] and in assay [6]. In addition, the outcome in assay [7], in assay [8], in [9], in [10], in assay [11] and in assay [12] was inactive. Also, the outcome in assay [13] and in assay [14] was inactive.
Regarding `CC(=O)CCc1ccccc1`, the result in assay [1], in [2], in [4], in assay [5], in assay [6] and in assay [7] was inactive. Moreover, the result in [8], in assay [12], in assay [15], in assay [16], in assay [17] and in assay [18] was inactive. In addition, the outcome in [19] and in assay [20] was inactive.
With `CCC(C)(CCC(C)C)C(=O)O` (configuration not stated), the compound was called inactive in [1], in assay [2], in assay [8], in assay [9], in assay [10] and in assay [11]. The compound was classed as inactive in [12].
On to `NC(=O)c1ccc([N+](=O)[O-])cc1Cl`, for which the result in assay [1], in assay [2], in assay [3], in assay [6], in [7] and in assay [8] was inactive. Also, the result in [9], in assay [10], in assay [11], in assay [12], in [14] and in assay [15] was inactive. Moreover, the result in assay [16], in assay [17], in assay [18], in [19] and in assay [20] was inactive.
Turning to `CC(=O)Nc1c(I)c(NC(C)=O)c(I)c(C(=O)O)c1I`, the compound was classed as inactive in assay [1], in assay [2], in [3], in assay [4], in [5] and in [7]. For the same compound, the compound was called inactive in [8], in assay [9] and in [10].
For `O=C(Oc1ccccc1)c1ccccc1`, the outcome in [1], in assay [2], in assay [6], in [7], in [9] and in assay [10] was inactive. In addition, the compound was classed as inactive in [12] and in [14].
On to `COC(=O)CCSCCC(=O)OC`, for which the call in assay [1], in assay [2], in assay [3], in assay [5], in assay [6] and in assay [7] was inactive. Also, the compound was called inactive in assay [8], in assay [11] and in [12].
For the compound `Sc1nc2ccccc2s1`, the compound was called inactive in assay [1], in [2], in assay [3], in assay [4], in assay [5] and in assay [6]. Besides, the outcome in assay [7], in assay [8], in assay [10], in assay [11], in [13] and in assay [14] was inactive. Moreover, the result in assay [16], in [17], in [18] and in assay [20] was inactive. In addition, the AC50 in assay [15] is 0.211 nM (active); in assay [19] it was 0.128 nM (active).
As to `CCC(C)=NO`, the compound was classed as inactive in assay [1], in assay [2], in assay [3], in assay [5], in [6] and in [7]. For the same compound, the compound was called inactive in assay [8], in assay [9], in assay [10], in assay [11], in assay [15] and in assay [16]. Besides, the outcome in [17], in assay [18] and in assay [20] was inactive.
For `O=[N+]([O-])c1ccc2nc[nH]c2c1`, the call in assay [2], in assay [4], in assay [5], in assay [6], in [7] and in [12] was inactive.
`COCCCN`: the compound was called inactive in assay [2], in [3], in [4], in assay [6], in assay [9] and in [11]. Further, the compound was classed as inactive in assay [12], in [13], in [14], in assay [15], in assay [16] and in assay [17]. Also, the outcome in assay [18], in assay [19] and in [20] was inactive.

For the origin of these results see PubChem BioAssay (EPA / NIEHS).
